“And” between values parts separate entries of the source, which are not always exact repeats. Equal entries are not always repeated. Inconclusive results are not listed. Where a call stands in place of a potency, no number is given. The source made the active and inactive calls. Unless noted, calls come from the whole dose curve; as a rule, active = well fitted curve in the direction sought with a large enough effect; inconclusive = small, poorly fitted or top-dose-only effect, or another doubt; inactive = no such curve, though single readings can be large; an effect the other way counts as inactive or inconclusive.
Experiments:
[1] = target: Mitogen-activated protein kinase 10 (Mus musculus) (UniProt Q61831); test: JNK3 AlphaScreen Assay (AID 530; active = well fitted curve in either direction with a large enough effect, not every such curve was filed as active;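 note: kinase came from lysate of stimulated human HepG2 cells; signal reports phosphorylation of biotinylated GST-cJun 1-79 at Ser73 with 10 µM ATP; series mostly up to about 57 µM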)
In short: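 Room-temperature AlphaScreen kinase assay; pre-activated HepG2 lysate as JNK3 source, biotin-GST-cJun(1-79) substrate, 10 uM ATP, compound 15 min preincubation.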

[2] = target: Cytochrome P450 3A4 (Homo sapiens) (UniProt P08684); test: qHTS Assay for Activators of Cytochrome P450 3A4 (AID 885); note: nearly all actives have a fitted effect of over 65% in size
Sequence of Cytochrome P450 3A4 (Homo sapiens) (P08684 whole entry, looked up): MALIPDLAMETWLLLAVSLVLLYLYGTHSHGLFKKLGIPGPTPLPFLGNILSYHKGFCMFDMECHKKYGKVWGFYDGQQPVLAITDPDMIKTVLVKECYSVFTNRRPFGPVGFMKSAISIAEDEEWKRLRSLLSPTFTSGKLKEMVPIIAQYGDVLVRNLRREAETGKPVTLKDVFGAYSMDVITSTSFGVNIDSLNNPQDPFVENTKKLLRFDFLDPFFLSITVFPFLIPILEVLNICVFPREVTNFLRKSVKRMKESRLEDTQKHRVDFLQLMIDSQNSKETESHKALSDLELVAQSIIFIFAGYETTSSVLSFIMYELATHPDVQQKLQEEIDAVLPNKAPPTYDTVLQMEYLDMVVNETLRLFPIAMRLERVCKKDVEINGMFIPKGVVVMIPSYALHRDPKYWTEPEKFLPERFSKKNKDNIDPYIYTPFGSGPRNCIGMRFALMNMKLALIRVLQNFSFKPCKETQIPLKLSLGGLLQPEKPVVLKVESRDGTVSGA
In short: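 Quantitative HTS format: compounds preincubated with 20nM human CYP3A4 and Luciferin-PPXE substrate at KM, reaction started by NADPH regeneration, stopped after 60 min, luciferase luminescence read 20 min later.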

[3] = target: Calcium and integrin-binding protein 1 (Homo sapiens) (UniProt Q99828); test: Primary qHTS for Identification of Calcium Integrin Binding Protein 1 (CIB1) Competitor (AID 1508620);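 note: GST tagged CIB1 binding a fluorescein labelled alphaIIb integrin peptide tracer; top concentration of the series differs between compounds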
Sequence of Calcium and integrin-binding protein 1 (Homo sapiens) (Q99828 whole entry, looked up): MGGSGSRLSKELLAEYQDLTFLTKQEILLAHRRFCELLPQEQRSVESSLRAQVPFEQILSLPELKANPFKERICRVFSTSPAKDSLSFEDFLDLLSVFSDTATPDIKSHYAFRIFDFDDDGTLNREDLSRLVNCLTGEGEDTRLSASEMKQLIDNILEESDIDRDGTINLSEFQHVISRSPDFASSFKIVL
In short: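 CIB1-GST (1 uM final) and compound incubated 15 min at room temperature before adding FITC-alphaIIb peptide tracer (100 nM final). Competition for binding read by fluorescence polarization (ex 480, em 540) after another 15 min at room temperature.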

[4] = qHTS for Inhibitors of Ubiquitin-specific Protease USP2a Using CHOP2 as the Reporter: K633 Counterscreen (AID 652168); note: series mostly up to about 57 µM
In short: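 Cell-free interference counterscreen without USP2a: compounds pinned into enzyme-free buffer (20 mM Tris pH 8, 2 mM beta-mercaptoethanol, 0.05% Chaps), then DiUb K48-4IQF substrate added (100 nM stock); fluorescence read kinetically, Ex 525/Em 598.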

[5] = qHTS for Inhibitors of Ubiquitin-specific Protease USP2a Using CHOP2 as the Reporter: Cytotox Assay (AID 652170); note: nearly all actives have a fitted effect of over 70% in size; note: potency is the fitted concentration of half-maximal effect
In short: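 HCT116 human colon cancer cells, 600 per well in DMEM with 10% FBS, exposed to compounds for 72 hr at 37 deg C. ATP measured by CellTiter-Glo luminescence, normalized to DMSO cells and no-cell background.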

[6] = target: Ubiquitin carboxyl-terminal hydrolase 2 (Homo sapiens) (UniProt O75604); test: qHTS for Inhibitors of Ubiquitin-specific Protease USP2a Using CHOP2 as the Reporter: K484 Substrate (AID 652173);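 note: cleavage of internally quenched K48 di-ubiquitin substrate measured as rising fluorescence over time; nearly all actives have a fitted effect of over 70% in size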; note: potency is the fitted concentration of half-maximal effect
Sequence of Ubiquitin carboxyl-terminal hydrolase 2 (Homo sapiens) (O75604 whole entry, looked up): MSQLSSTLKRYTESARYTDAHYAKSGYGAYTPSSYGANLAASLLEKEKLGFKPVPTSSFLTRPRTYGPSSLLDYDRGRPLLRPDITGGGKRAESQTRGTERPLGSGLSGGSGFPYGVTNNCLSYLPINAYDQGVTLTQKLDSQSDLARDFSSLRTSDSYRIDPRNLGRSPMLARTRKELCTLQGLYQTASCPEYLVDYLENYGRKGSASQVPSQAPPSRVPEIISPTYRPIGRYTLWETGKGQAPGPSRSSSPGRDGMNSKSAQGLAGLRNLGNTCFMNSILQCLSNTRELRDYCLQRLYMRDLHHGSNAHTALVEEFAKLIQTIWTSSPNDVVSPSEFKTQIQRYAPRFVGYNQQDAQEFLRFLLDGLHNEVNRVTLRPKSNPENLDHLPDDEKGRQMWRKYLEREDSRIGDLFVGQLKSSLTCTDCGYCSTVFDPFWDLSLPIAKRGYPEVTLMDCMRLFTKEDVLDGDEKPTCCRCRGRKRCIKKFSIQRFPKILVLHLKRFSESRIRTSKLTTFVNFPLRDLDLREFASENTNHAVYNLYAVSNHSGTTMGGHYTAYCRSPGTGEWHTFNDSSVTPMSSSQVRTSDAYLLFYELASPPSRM
In short: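 USP2 (dispensed at 5 nM) was pinned with compounds, then DiUb K48 internally quenched fluorescent substrate (dispensed at 100 nM) was added. The buffer was 20 mM Tris pH 8, 2 mM beta-mercaptoethanol and 0.05% CHAPS. Cleavage was read kinetically as rising fluorescence, Ex 525/Em 598.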

Row | SMILES | outcome [1] | Potency [2] | Potency [3] | outcome [4] | Potency [5] | Potency [6]
1 | CCCn1c(-c2ccc(F)cc2)nc2c(NCCN(CC)CC)nc(C)nc21 | inactive | inactive | inactive |  |  | 
2 | O=C(Nc1nc(-c2ccccc2)cs1)c1ccncc1NS(=O)(=O)c1ccc(N2CCCC2=O)cc1 |  |  | inactive | inactive | inactive | 15.3 µM (active)
3 | Cc1nc(NCc2ccccc2)c2nc(-c3ccccc3)n(CCCN3CCCCC3C)c2n1 (stereo not given) | inactive | inactive | inactive |  |  | 
4 | CCCCNc1nc(C)nc2c1nc(C)n2CCC | inactive | inactive | inactive |  |  | 
5 | Cc1ccc(S(=O)(=O)Nc2cnccc2C(=O)Nc2ccncc2)cc1 |  |  | inactive | inactive | inactive | inactive
6 | Cc1nc(Nc2ccccc2)c2nc(-c3ccccc3)n(CCCN3CCCCC3C)c2n1 (stereo not given) | inactive | inactive | inactive |  |  | 
7 | CCS(=O)(=O)N1CCC(C(=O)Nc2ccc(S(=O)(=O)Nc3nccs3)cc2)CC1 |  |  | inactive | inactive | inactive | 
8 | CCN(CC)CCn1c(-c2ccccc2)nc2c(NCCOC)nc(C)nc21 | inactive | inactive | inactive |  |  | 
9 | Cc1ccc(S(=O)(=O)Nc2cnccc2C(=O)Nc2ccc(S(=O)(=O)Nc3nccs3)cc2)cc1 |  |  | inactive | inactive | inactive | 19.3 µM (active)
10 | Cc1ccc(S(=O)(=O)Nc2cnccc2C(=O)Nc2nc(-c3ccc(Cl)c(Cl)c3)cs2)cc1 |  |  | inactive | inactive |  | 3.06 µM (active)
11 | O=c1[nH]c(CN2CCOCC2)nc2sc3c(c12)CCC3 |  |  | inactive | inactive | inactive | inactive
12 | CC(C)(C)C1CCC(C(=O)Nc2ccc(S(=O)(=O)Nc3nccs3)cc2)CC1 (stereo not given) |  |  | inactive |  | inactive | 10.9 µM (active)
13 | CCOC(=O)c1csc(NC(=O)c2ccncc2NS(=O)(=O)c2ccc(C)cc2)n1 |  |  | inactive | inactive | inactive | 21.7 µM (active)
14 | Cc1noc(C)c1S(=O)(=O)Nc1cnccc1C(=O)Nc1nc(-c2ccccc2)cs1 |  |  | inactive | inactive | inactive | 6.85 µM (active)
15 | Cc1ccc(S(=O)(=O)Nc2ccc(Cl)cc2C(=O)Nc2nc(-c3ccccc3)cs2)cc1 |  |  | inactive | inactive | 4.18 µM (active) and 5.9 µM (active) | 1.09 µM (active) and 1.72 µM (active)
16 | Cc1ccc(S(=O)(=O)Nc2cnccc2C(=O)Nc2nc(-c3ccncc3)cs2)cc1 |  |  | inactive | inactive | inactive | 15.3 µM (active)
17 | Cc1ccc(S(=O)(=O)Nc2cccc(C(=O)Nc3nc(-c4ccccc4)cs3)c2Cl)cc1 |  |  | inactive |  | 11.8 µM (active) | 3.43 µM (active)
18 | Cc1ccc(S(=O)(=O)Nc2ccccc2C(=O)Nc2ccc(-c3ccccc3)nc2)cc1 |  |  | inactive |  | 20.9 µM (active) | 4.85 µM (active)
19 | Cc1ccc(S(=O)(=O)n2cc(C(=O)Nc3ccc(-c4ccccc4)cc3)c3ccccc32)cc1 |  |  | inactive | inactive | inactive | 21.7 µM (active)
20 | COc1ccc(C(=O)Nc2nc(-c3ccccc3)cs2)cc1NS(=O)(=O)c1ccc(C)cc1 |  |  | inactive |  | inactive | 3.06 µM (active)
21 | COc1ccc(OC)c(C(=O)Nc2nc(-c3ccccc3)cs2)c1 |  |  | inactive |  | inactive | 7.69 µM (active)
22 | Cc1ccc(S(=O)(=O)Nc2cc(F)c(F)cc2C(=O)Nc2nc(-c3ccccc3)cs2)cc1 |  |  | inactive | inactive | 2.96 µM (active) | 0.863 µM (active)
23 | COc1ccc(NS(=O)(=O)c2ccc(C)cc2)c(C(=O)Nc2nc(-c3ccccc3)cs2)c1 |  |  | inactive | inactive |  | 2.73 µM (active)
24 | Cc1ccc(S(=O)(=O)Nc2ccccc2C(=O)Nc2nccs2)cc1 |  |  | inactive | inactive |  | 24.3 µM (active)
25 | Cc1ccc(S(=O)(=O)Nc2ccncc2C(=O)Nc2nc(-c3ccccc3)cs2)cc1 |  |  | inactive | inactive |  | 4.85 µM (active)
26 | Cc1ccc([S+](=O)([O-])n2cc(Cc3ccc(-c4ccccc4)cc3)c3ccccc32)cc1 |  |  | inactive | inactive | inactive | inactive
27 | O=C(Nc1nc(-c2ccccc2)cs1)c1ccccc1-n1cnnn1 |  |  | inactive |  | inactive | 
28 | Clc1nc(CN2CCOCC2)nc2sc3c(c12)CCC3 |  |  | inactive | inactive | inactive | inactive
